Assay results from PubChem BioAssay.
Active and inactive are the calls of the source.

Key:
[1] = test system: PRMT1 (protein arginine N-methyltransferase 1); assay: PRMT1 binders on small-molecule microarrays, primary screen, biochemical, small-molecule microarray, 635 nm fluorescence (AID 1088); details: small-molecule microarray binding, higher = more signal;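 further: binding of Prmt1 protein to compounds spotted on small-molecule microarray slides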
[2] = yeast growth modulation, basal conditions, primary screen, YJM789 clinical isolate, OD600, 24 h (AID 1089);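 further: growth of clinical yeast isolate S. cerevisiae YJM 789 seeded 1000 cells per well; test concentration not given here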; details: S. cerevisiae YJM789 growth, higher = more signal, called active from +8 up or from −8 down
[3] = fission yeast growth modulation, primary screen, strain 972, OD600, 24 h, no modulator (AID 1090);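 further: basal condition with compound alone and no growth modifier present; test concentration not given here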; details: S. pombe 972 growth, higher = more signal, called active from +8 up or from −8 down
[4] = S. cerevisiae growth modulation with rapamycin, primary screen, strain BY4716, OD600, 96 h (AID 1091); details: higher = more signal, called active from +8 up or from −8 down; further: test concentration not given here
[5] = target: Torsin-1A-interacting protein 2 (Homo sapiens) (UniProt Q8NFQ8); assay: LULL1 binders on small-molecule microarray, primary screen, cell lysate, human LULL1 lysate, 635/667 nm fluorescence (AID 1092); details: hLULL1 lysate binding, 635 nm fluorescence, higher = more signal;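 further: probe is lysate of COS7 cells overexpressing human LULL1; score merges per-feature 667 nm fluorescence with signal-to-noise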
Sequence of Torsin-1A-interacting protein 2 (Homo sapiens) (Q8NFQ8 whole entry, looked up): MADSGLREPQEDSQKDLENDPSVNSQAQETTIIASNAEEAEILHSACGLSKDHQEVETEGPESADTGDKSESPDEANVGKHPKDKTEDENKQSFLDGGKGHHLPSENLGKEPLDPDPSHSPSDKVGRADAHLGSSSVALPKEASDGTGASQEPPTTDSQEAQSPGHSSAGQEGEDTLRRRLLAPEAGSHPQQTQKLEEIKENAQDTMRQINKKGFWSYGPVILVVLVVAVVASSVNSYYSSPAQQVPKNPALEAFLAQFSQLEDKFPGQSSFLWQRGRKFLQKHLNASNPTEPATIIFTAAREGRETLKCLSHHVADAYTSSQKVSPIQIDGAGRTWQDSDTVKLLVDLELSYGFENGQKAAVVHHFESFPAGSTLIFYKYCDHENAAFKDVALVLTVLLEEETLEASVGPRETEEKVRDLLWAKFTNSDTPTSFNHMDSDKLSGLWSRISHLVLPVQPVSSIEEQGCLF

[6] = E. coli growth modulation, two-sided OD650, primary screen, E. coli filamentation project, strain DRC41, 24 h (AID 1093); details: OD650, 24 h, higher = more signal, called active from +8 up or from −8 down;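 further: MC1000 strain lacking acrAB efflux and sulA so SOS filamentation is blocked; test concentration not given here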
[7] = small-molecule microarray binders of probe aLefty2, primary screen, biochemical, biotinylated probe, 635/667 nm fluorescence (AID 1094); details: higher = more signal;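 further: score merges spot fluorescence near 667 nm with spot signal-to-noise ratio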
[8] = test system: Noggin (protein binding on small-molecule microarray); assay: Noggin binders on small-molecule microarray, primary screen, biochemical, 635/667 nm fluorescence (AID 1095); details: 635 nm fluorescence, higher = more signal;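 further: score merges 667 nm feature fluorescence with signal to noise over triplicate slides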
[9] = target: Neurogenic locus notch homolog protein 3 (Homo sapiens) (UniProt Q9UM47); assay: NOTCH3 binders on small-molecule microarray, primary screen, biochemical, 635/667 nm fluorescence (AID 1096); details: NOTCH3 binding, 635 nm fluorescence, higher = more signal
Sequence of Neurogenic locus notch homolog protein 3 (Homo sapiens) (Q9UM47 whole entry, looked up): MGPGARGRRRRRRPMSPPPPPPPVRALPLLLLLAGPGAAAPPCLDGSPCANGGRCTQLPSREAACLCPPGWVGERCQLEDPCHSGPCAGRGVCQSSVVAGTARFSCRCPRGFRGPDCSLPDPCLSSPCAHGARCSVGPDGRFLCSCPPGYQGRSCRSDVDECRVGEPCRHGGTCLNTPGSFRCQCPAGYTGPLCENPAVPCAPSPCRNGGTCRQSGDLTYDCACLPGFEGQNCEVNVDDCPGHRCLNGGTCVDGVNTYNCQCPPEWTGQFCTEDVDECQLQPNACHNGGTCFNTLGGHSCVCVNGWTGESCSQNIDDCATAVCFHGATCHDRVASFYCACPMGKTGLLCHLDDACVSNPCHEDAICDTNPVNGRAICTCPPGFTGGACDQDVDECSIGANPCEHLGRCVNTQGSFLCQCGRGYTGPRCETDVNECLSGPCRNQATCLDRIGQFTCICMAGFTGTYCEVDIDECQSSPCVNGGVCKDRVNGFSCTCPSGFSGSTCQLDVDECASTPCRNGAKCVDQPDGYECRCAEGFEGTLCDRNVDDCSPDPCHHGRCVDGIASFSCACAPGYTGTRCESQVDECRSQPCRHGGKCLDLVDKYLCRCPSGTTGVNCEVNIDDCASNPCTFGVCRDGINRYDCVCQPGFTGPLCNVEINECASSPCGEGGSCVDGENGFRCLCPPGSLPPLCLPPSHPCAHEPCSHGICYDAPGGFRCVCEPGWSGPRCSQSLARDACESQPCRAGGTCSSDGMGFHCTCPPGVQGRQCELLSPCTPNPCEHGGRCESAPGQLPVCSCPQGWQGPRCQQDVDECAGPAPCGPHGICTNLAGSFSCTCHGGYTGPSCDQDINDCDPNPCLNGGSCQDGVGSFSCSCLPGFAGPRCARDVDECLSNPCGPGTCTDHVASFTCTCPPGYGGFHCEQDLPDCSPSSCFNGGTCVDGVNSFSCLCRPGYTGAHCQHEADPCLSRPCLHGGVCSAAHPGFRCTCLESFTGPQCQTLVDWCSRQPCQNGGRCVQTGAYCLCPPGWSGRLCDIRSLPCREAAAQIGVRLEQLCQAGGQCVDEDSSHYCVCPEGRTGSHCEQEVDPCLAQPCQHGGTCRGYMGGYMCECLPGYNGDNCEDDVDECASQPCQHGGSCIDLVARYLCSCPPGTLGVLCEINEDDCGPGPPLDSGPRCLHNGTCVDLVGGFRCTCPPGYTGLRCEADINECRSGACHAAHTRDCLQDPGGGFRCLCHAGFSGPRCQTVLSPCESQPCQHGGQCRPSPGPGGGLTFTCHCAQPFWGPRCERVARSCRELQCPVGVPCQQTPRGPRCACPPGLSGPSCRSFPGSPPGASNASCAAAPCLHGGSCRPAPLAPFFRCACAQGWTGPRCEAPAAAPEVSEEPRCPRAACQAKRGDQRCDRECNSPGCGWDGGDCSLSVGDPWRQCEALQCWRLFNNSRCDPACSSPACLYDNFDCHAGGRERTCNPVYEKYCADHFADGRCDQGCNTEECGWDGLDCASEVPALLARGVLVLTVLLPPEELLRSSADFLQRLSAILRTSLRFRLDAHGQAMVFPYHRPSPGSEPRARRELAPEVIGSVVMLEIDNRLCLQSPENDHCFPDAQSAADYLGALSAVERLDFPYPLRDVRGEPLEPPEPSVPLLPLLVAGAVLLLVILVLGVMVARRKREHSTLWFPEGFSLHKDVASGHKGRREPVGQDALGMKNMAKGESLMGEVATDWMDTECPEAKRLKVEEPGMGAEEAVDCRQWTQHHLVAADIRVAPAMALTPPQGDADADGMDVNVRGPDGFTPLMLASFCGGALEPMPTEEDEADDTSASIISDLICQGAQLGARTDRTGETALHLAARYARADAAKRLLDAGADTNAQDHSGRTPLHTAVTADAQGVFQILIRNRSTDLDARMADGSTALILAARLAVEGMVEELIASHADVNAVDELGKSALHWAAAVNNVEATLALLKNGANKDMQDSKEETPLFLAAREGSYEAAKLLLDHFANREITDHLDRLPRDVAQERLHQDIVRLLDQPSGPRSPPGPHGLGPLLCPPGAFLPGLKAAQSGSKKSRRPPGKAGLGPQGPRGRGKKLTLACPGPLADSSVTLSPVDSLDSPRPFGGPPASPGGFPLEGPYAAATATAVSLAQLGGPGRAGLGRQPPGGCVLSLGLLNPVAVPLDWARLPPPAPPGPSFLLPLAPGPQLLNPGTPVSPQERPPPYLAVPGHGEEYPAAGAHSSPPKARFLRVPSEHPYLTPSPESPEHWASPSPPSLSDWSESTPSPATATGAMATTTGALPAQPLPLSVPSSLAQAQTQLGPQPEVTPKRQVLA

[10] = small-molecule microarray binders of probe aEGFR, primary screen, biochemical, biotinylated probe, 635/667 nm fluorescence (AID 1097); details: higher = more signal;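 further: probe is a biotinylated anti-EGFR antibody binding compounds printed on slides; score combines fluorescence near 667 nm and signal to noise of each spot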
[11] = test system: Plasmodium falciparum Sir2 (PF13_0152, Sir2A); assay: pfSir2 binders on small-molecule microarrays, primary screen, biochemical, small-molecule microarray, 635 nm fluorescence (AID 1098); details: small-molecule microarray binding, fluorescence 635 nm; higher = more signal;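 further: score merges spot fluorescence intensity with its signal-to-noise ratio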
[12] = small-molecule microarray binders of probe aDKK1, primary screen, biochemical, biotinylated probe, 635/667 nm fluorescence (AID 1099); details: higher = more signal;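 further: score merges 667nm spot fluorescence with signal to noise across triplicate slides; reference of the scale not given here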
[13] = small-molecule microarray binders of probe aCHRDL2, primary screen, biochemical, biotinylated probe, 635/667 nm fluorescence (AID 1100); details: higher = more signal
[14] = splicing luciferase reporter signal modulators, primary screen, spliceosome inhibition project, cell-based, HEK293, splice +/- reporter (AID 1101); details: luminescence, 24 h, higher = more signal, called active from +8 up or from −8 down;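 further: HEK293 cells carrying a splicing-competent luciferase reporter gene; test concentration not given here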
[15] = target: Fibroblast growth factor 10 (Homo sapiens) (UniProt O15520); assay: FGF10 binders on small-molecule microarrays, primary screen, biochemical, small-molecule microarray, 635 nm fluorescence (AID 1102); details: FGF10 binding, fluorescence 635 nm, higher = more signal
Sequence of Fibroblast growth factor 10 (Homo sapiens) (O15520 whole entry, looked up): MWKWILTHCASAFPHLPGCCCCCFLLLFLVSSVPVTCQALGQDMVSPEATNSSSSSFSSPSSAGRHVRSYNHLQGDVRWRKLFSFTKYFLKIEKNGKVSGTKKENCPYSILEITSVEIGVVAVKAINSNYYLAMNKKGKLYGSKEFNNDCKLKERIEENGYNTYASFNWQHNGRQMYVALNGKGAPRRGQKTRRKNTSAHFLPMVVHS

[16] = test system: glycogen synthase kinase-3 (GSK3A per assay name; protocol says GSK3B); assay: GSK3 binders on small-molecule microarrays, primary screen, biochemical, small-molecule microarray, 635 nm fluorescence, GSK3A (AID 1103); details: small-molecule microarray binding, fluorescence 635 nm; higher = more signal; further: the record names both GSK3A and GSK3B
[17] = target: Epidermal growth factor receptor (Homo sapiens) (UniProt P00533); assay: EGFR binders on small-molecule microarrays, primary screen, biochemical, small-molecule microarray, 635 nm fluorescence (AID 1104); details: EGFR binding, higher = more signal;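 further: score merges 667 nm emission intensity with spot signal to noise over triplicate slides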
Sequence of Epidermal growth factor receptor (Homo sapiens) (P00533 whole entry, looked up): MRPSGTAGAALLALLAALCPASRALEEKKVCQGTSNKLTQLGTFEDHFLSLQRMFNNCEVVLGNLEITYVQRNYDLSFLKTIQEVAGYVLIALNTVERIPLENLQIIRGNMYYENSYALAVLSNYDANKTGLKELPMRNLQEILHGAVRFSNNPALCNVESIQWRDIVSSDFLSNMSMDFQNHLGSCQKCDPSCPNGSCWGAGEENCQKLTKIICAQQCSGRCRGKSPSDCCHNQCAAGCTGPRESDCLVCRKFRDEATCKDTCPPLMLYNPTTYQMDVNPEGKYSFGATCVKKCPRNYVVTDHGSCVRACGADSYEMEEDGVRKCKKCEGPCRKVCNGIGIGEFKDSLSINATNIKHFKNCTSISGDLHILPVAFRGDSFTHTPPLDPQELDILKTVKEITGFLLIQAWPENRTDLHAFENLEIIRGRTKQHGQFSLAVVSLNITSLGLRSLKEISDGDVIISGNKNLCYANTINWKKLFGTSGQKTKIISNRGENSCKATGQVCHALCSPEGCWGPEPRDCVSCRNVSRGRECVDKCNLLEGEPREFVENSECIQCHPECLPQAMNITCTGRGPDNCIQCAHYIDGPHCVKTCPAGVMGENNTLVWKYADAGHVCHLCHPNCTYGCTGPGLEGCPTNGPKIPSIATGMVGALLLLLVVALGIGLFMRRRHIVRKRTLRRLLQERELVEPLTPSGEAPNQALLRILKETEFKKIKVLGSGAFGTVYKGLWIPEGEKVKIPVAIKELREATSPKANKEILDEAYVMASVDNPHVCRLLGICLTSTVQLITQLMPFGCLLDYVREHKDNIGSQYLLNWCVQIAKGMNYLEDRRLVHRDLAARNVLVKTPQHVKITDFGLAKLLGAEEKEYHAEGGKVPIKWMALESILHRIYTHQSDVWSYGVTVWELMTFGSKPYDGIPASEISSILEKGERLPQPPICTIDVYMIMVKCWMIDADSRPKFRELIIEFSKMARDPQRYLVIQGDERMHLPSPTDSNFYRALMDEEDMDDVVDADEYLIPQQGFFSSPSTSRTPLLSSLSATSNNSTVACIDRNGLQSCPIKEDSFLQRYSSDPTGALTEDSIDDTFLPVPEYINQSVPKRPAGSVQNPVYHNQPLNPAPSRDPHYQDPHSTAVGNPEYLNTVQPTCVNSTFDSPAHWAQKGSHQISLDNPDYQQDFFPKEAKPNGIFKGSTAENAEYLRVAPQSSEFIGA

[18] = target: Follistatin-related protein 3 (Homo sapiens) (UniProt O95633); assay: FSTL3 binders on small-molecule microarrays, primary screen, biochemical, small-molecule microarray, 635 nm fluorescence (AID 1105); details: FSTL3 binding, higher = more signal;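 further: score merges emission near 667 nm and signal to noise per printed spot across three slides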
Sequence of Follistatin-related protein 3 (Homo sapiens) (O95633 whole entry, looked up): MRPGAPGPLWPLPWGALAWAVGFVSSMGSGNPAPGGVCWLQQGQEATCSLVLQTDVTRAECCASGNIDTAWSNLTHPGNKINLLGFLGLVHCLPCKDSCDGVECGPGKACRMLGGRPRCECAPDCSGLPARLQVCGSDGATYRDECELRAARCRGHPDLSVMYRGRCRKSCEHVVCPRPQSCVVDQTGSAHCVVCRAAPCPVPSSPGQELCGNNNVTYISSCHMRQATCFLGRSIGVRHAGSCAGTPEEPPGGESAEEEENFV

[19] = target: Dickkopf-related protein 1 (Homo sapiens) (UniProt O94907); assay: DKK1 binders on small-molecule microarrays, primary screen, biochemical, small-molecule microarray, 635 nm fluorescence scan (AID 1106); details: DKK1 binding, higher = more signal;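 further: score merges emission near 667 nm with signal to noise over three replicate slides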
Sequence of Dickkopf-related protein 1 (Homo sapiens) (O94907 whole entry, looked up): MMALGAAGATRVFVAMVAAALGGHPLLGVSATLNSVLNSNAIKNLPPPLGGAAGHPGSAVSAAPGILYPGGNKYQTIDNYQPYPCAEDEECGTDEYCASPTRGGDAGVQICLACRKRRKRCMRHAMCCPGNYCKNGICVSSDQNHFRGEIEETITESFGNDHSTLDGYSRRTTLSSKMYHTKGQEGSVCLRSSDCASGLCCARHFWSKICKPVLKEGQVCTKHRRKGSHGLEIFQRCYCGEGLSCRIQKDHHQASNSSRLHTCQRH

[20] = test system: Inhibin beta A chain (activin A); assay: INHBA (activin A) binders on microarrays, primary screen, biochemical, small-molecule microarray, 635 nm fluorescence scan (AID 1107); details: small-molecule microarray binding, higher = more signal;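 further: mouse activin A protein probed at 4.33 µg/mL on printed slides; score merges bound-protein fluorescence near 667 nm with spot signal-to-noise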

| Compound | composite z-score [1] | z-score [2] | z-score [3] | z-score [4] | composite z-score [5] | z-score [6] | composite z-score [7] | composite z-score [8] | composite z-score [9] | composite z-score [10] | composite z-score [11] | composite z-score [12] | composite z-score [13] | z-score [14] | composite z-score [15] | composite z-score [16] | composite z-score [17] | composite z-score [18] | composite z-score [19] | composite z-score [20] |
| --- | --- | --- | --- | --- | --- | --- | --- | --- | --- | --- | --- | --- | --- | --- | --- | --- | --- | --- | --- | --- |
| O=C1O[C@H](Cc2ccccc2)[C@@H]2[C@H]3C=CCCC=C3CN2[C@H]1Cc1ccc(O)cc1 | -1.14 | -0.055 (inactive) | -1.54 (inactive) | -0.621 (inactive) | -0.145 | 0.222 (inactive) | -0.0591 | -0.0371 | -0.268 | -0.0958 | 0.968 | -0.271 | -0.0179 | 0.192 (inactive) | -0.36 | -1.16 | -0.317 | -0.17 | -0.0128 | 0.991 |
| C=C(CCCC)/C(=C/C[C@H](OC(=O)c1ccncc1)c1ccccc1OCCO)c1cc(C(=O)OC)ccc1OC | 1.34 | 0.47 (inactive) | 0.333 (inactive) | 1.42 (inactive) | 2.31 | 0.588 (inactive) | -0.0942 | 0.502 | 0.647 | -0.15 | 0.209 | -0.126 | 0.023 | -0.63 (inactive) | 0.864 | 0.325 | 0.0323 | 0.636 | 0.273 | 1.17 |
